IMPase Li inh – membrane-permeable IMPase blocker, potentiated with lithium. CHO-M1 cells, IP1 TR-FRET (IP-One), carbachol + lithium. Potency, µM (doses to about 59.4 µM), without a hit: at the top dose activity, negative = IMPase inhibition, most hits filed as inhibitors. hit rate 0.35% among 210,000; active = well fitted curve in the direction sought with a large enough effect; inconclusive = small, poorly fitted or top-dose-only effect, or another doubt; inactive = no such curve, though single readings can be large; an effect the other way counts as inactive or inconclusive;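 note: IP1 builds up when IMPase is blocked and the TR-FRET signal falls; potency is the fitted concentration of half-maximal effect; plate controls were basal vehicle for no effect and high inhibitor control for full effect; nearly all actives have a fitted effect of over 50% in size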
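IP1 accumulation measured by competitive TR-FRET in lysed CHO-M1 cells after 30 min compound exposure at 37C, with a small lithium addition to potentiate weak responses. Hill-equation AC50 from ratio and donor-channel data.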
PNC assembly inh – inhibitors of perinucleolar compartment assembly; PC3M PTB-GFP, PNC prevalence imaging, 16 h; active compounds read low; activity change (PNC), negative = inhibition, % at 10 µM; hit rate 3.1% among 140,000;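 active = readout at or below -70, meaning at least 70% loss of cells showing the perinucleolar compartment, a nuclear body marking cancer cells; inconclusive = readout between -30 and a set limit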;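 note: plate controls were DMSO wells for no effect and camptothecin positive control wells for full effect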
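PC3M cells stably expressing PTB-GFP, 750–1000 cells/well, treated 16 h at 37 °C with compound (23 nl of library stock), in duplicate. After paraformaldehyde fixation and Hoechst stain, imaged at 20x; PNC prevalence scored by image analysis.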
IMPase inh – IMPase inhibition in cells | P97697 | CHO-M1 cells, IP1 accumulation, HTRF TR-FRET ratio | inhibition (IP1 accumulation), % at 46.1 µM | 120,000 tested, under 10 active | AID 901; active = well fitted curve in the direction sought with a large enough effect in the signal ratio, not every such curve was filed as active; inconclusive = small, poorly fitted or top-dose-only effect, or a change in a side signal; inactive = no such curve, though single readings can be large or run the other way; the % refers to the signal ratio;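 note: cells stimulated with carbachol in lithium chloride buffer; plate controls were DMSO basal wells for no effect and reference inhibitor wells for full effect; higher means more IMPase inhibition seen as more IP1 and lower FRET ratio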
Target sequence (P97697 whole entry, looked up): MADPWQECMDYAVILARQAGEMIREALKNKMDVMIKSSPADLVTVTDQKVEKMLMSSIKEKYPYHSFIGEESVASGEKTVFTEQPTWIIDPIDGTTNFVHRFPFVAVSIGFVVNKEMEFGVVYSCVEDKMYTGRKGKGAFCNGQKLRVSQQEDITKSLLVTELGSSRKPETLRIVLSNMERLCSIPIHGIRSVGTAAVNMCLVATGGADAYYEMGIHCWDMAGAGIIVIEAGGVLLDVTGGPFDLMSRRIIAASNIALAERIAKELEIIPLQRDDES
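CHO-M1, 2000 cells/well, cultured 16–30 h; cpd up to 46 uM; carbachol (50 uM solution, stimulation buffer w/ 50 mM LiCl, pH 7.4), 30 min 37C; IP-One TR-FRET, 10 min RT; Ex 320/Em 665, 620; Hill-fit AC50.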
ALDH1A1 inh – ALDH1A1 (human) enzyme inhibition; P00352; Purified ALDH1A1, NADH fluorescence, propionaldehyde substrate; Potency, µM (series often up to 75.3 µM), for the others: at the top dose activity, negative = inhibition, hits mostly inhibitors; hit rate 7.3% among 220,000; AID 1030;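 note: potency is the fitted concentration of half-maximal effect; plate controls were no enzyme wells and a reference inhibitor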
HPGD inh – HPGD (human) dehydrogenase inhibition; P15428; purified HPGD, NADH fluorescence kinetic, PGE2 substrate; Potency, µM, for the others: top-dose activity change, negative = inhibition, actives largely listed as inhibitors; hit rate 4.3% among 150,000; note: potency is the fitted concentration of half-maximal effect
Target sequence (P15428 whole entry, looked up): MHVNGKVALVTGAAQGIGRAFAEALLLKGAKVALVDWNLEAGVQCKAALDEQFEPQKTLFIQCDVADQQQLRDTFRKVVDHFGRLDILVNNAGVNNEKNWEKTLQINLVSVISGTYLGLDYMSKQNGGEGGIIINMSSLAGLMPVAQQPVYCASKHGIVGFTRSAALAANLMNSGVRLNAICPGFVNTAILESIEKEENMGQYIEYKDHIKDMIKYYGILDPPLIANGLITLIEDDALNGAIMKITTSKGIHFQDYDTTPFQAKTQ
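20 nM HPGD preincubated 15 min at room temperature with compound in 50 mM Tris-HCl pH 8, 0.01% Tween 20. Started with 1 mM NAD+ and 30 uM prostaglandin E2; NADH fluorescence (360/450 nm) read 5 times over 30-s intervals, last minus first.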
NPSR antag – antagonists of human neuropeptide S receptor cAMP signaling; Q6W5P4; CHO-NPSR cells, cAMP TR-FRET, antagonist mode; Potency, µM (titrated, usually from 38.3 µM), for inactives: top-dose activity change, negative = inhibition, hits mostly inhibitors; hit rate 1% among 220,000; active = well fitted curve in the direction sought with a large enough effect; inconclusive = small, poorly fitted or top-dose-only effect, or another doubt; inactive = no such curve, though single readings can be large; an effect the other way counts as inactive or inconclusive; note: potency is the fitted concentration of half-maximal effect; nearly all actives have a fitted effect of over 50% in size
Starred values were filed as active, the others as inactive; i = inactive; ? = inconclusive; . = no result given; [ ] = remark or other dose. This is a sample that favours compounds with a hit; in the whole collection about 11% have one here. Unless noted, calls come from the whole dose curve; as a rule, active = well fitted inhibition curve with a large enough effect (not every such curve was filed as active); inconclusive = small, poorly fitted or top-dose-only effect, or another doubt; inactive = no such curve, though single readings can be large or run the other way. Unless noted, % is set by controls: 0 for no effect and ±100 for the full control effect.

SMILES	IMPase Li inh	PNC assembly inh	IMPase inh	ALDH1A1 inh	HPGD inh	NPSR antag
CCCC1C2C(=O)N(c3ccccc3)C(=O)C2ON1c1ccccc1 (configuration not stated)	33%[38.3 µM]	42	6	-12%	-11%	-14%[46.1 µM]
CCO[C@@H]1OC(C(=O)Nc2ccccc2)=C[C@H](c2ccccc2)[C@H]1CCCO	2%	.	.	0%	.	16%
S=C(c1ccc(-c2cc(Cl)ccc2Cl)o1)N1CCOCC1	11%[38.3 µM]	60	2	22µM*	28µM*	-21%[46.1 µM]
COc1cccc(/C=C2\SC(=O)N(CCC(=O)NNC(=O)c3cccc(Cl)c3)C2=O)c1	9%	-86*	2	6%	-12%	10%
CCOC(=O)C1CCCN(C(=O)c2cc(Nc3ccc(OC)c(OC)c3)nc3ccccc23)C1 (configuration not stated)	17%[38.3 µM]	85	3	-7%	-3%	-10%[46.1 µM]
CN(C[C@H](Cc1ccccc1)N(C[C@H](Cc1cccc2ccccc12)N(CCc1ccccc1)N=O)N=O)N=O	.	.	.	.	.	-3%
CCSc1ncc(/C=N/Nc2ccc([N+](=O)[O-])cc2)n1C	-6%[38.3 µM]	32	-1	5%	-10%	-14%[46.1 µM]
Cc1ccc2occ(C(c3nnnn3C3CCCC3)N3CCN(C(=O)c4ccco4)CC3)c(=O)c2c1 (configuration not stated)	0%[38.3 µM]	22	9	1.1µM*	-5%	?
CC(=O)COc1ccc2c(-c3cccc([N+](=O)[O-])c3)cc(=O)oc2c1	4%	.	.	?	.	-8%
c1ccc(N2CCN(c3nc4cc5c(cc4s3)OCO5)CC2)cc1	-1%	18	1	20µM*	?	6%[46.1 µM]
COc1ccc(C(C)=O)cc1CSc1nnc(-c2ccc(Cl)cc2)n1-c1ccccc1	13%[38.3 µM]	-12	6	10µM*	-23%	?
Cc1ccc(-n2c(SCC(=O)NC3CCCCC3)nc3c(c2=O)SCC3)cc1	32%[38.3 µM]	21	0	-3%	-2%	-12%[46.1 µM]
CC(C)(C)NC(=O)c1cccc(NC(=O)c2ccco2)c1	1%	-100*	0	6%	-10%	4%[46.1 µM]
CC(=O)OC1CC2C(C)(C)C(=O)CC[C@]2(C)C2CC[C@@]3(C)C(c4ccoc4)OC(=O)C4OC43[C@]12C (some centres not stated)	4%	.	.	-7%	-9%	.
O=c1c2cc(NC(=S)NCCCN3CCC(Cc4ccccc4)CC3)ccc2nc2n1CCCCC2	23%	.	.	-7%	.	-5%
CNC(=O)COC(=O)c1cc(SC)ccc1Cl	2%	.	.	5%	.	1%
O=C(CSc1nc2ccccc2s1)CSc1nc2ccccc2s1	44%[38.3 µM]	-5	3	-5%	-14%	-13%[46.1 µM]
CCOC(=O)c1c(NC(=O)c2ccoc2C)sc(C(=O)N(C)C)c1C	27%[38.3 µM]	-13	0	20µM*	?	-26%[46.1 µM]
CC1=C([N+](=O)[O-])C(c2cccc(Br)c2)C2=C(N1)c1ccccc1C2=O (configuration not stated)	47%[38.3 µM]	-83*	9	?	16µM*	?
COCCn1cc(C(=O)NCCCN2CCC(C)CC2)c2c3ccccc3n(C)c2c1=O	23%[38.3 µM]	-13	-4	?	?	-11%[46.1 µM]
COc1ccc2c(c1)CC/C(=C\Nc1ccc3c(c1)OCO3)C2=O	42%[38.3 µM]	5	15	2µM*	-30%	-19%[46.1 µM]
CCN(CC)C(=O)CSc1ncnc2c1nnn2-c1ccc(OC)cc1	-6%[38.3 µM]	0	-13	4µM*	-15%	-9%[46.1 µM]
CCOC(=O)CSc1nc(C)cc(C)c1C(N)=O	-6%	.	.	7%	.	13%
C#CCO[C@@H]1C[C@H](n2ccc(NC(=O)c3ccccc3)nc2=O)O[C@@H]1CO	.	.	.	.	.	15%
Cc1ccc(/C=C2\SC(N3CCN(C(c4ccccc4)c4ccccc4)CC3)=NC2=O)o1	26%	-24	.	-6%	3.5µM*	?
O=C(Nc1nnc(CSCc2ccc(F)cc2)s1)c1ccc([N+](=O)[O-])cc1	-4%	-96*	.	?	?	10%
O=C1NC2(CCCCC2)C(=O)N1/N=C/c1ccccc1Br	2%	.	.	4.5µM*	.	-14%

Screens (PubChem)
